The values below come from PubChem BioAssay.

Structures are written as SMILES. For some assays here: Entries with a potency or affinity are not part of this list. Calls of active or inactive are those of the source.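 How the source made its calls, unless noted: active means primary screen activator hit with a dose response curve and TRPC4 channel activation at any tested dose; inactive means no activation, no dose response, or not a primary hit.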

Test [1] has as its system TRPC4 beta (transient receptor potential cation channel C4), mouse. Briefly: activators of mouse TRPC4 channel, confirmation, cell-based, Fluo4 calcium, HEK293 TRPC4beta/mu-opioid, duplicates, 10 µM (AID 2426;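 active means fluorescence ratio normalized to control raised more than 50% in primary screen plus both repeat runs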). Conditions: Fluo4 calcium fluorescence, at 10 µM; active compounds read high.
In test [2] the test system is transient receptor potential cation channel C4 beta (TRPC4), mouse. The test can be described thus: activators of mouse TRPC4 channel, confirmation, cell-based, second round, Fluo4, HEK293 TRPC4beta/mu-opioid, 1 µM (AID 2461;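 active means primary screen active and over 50% activation in each of two duplicate runs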). The note with it: Fluo4 calcium fluorescence, at 1 µM; active compounds read high.
Test [3] relates to TRPC4 (transient receptor potential cation channel C4 beta), mouse. Briefly: positive allosteric modulators of mouse TRPC4, confirmation, cell-based, second round, Fluo-4, HEK293 TRPC4beta/mu-opioid, 1 µM (AID 2554;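 active means primary screen hit whose fluorescence ratio, in both repeats, exceeds the weak agonist control mean by 3 SD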). Conditions: DAMGO EC20, Fluo-4 calcium flux, at 1 µM; active compounds read high. For orientation: Calcium flux is commonly read through the fluorescence of an indicator in the cells.

Test [4] concerns TRPC4 beta (transient receptor potential cation channel C4), mouse. Briefly: positive allosteric modulators of mouse TRPC4, confirmation, cell-based, Fluo-4, HEK293 TRPC4beta/mu-opioid (AID 2555;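 active means primary screen hit whose calcium fluorescence ratio, in both repeats, exceeds the weak agonist control mean by 3 SD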). The note with it: DAMGO EC20, Fluo-4 calcium flux, at 10 µM; active compounds read high.
Test [5] deals with Short transient receptor potential channel 4 (Mus musculus) (UniProt Q9QUQ5). Briefly: inhibitors of mouse TRPC4 channel, confirmation, cell-based, Fluo4, HEK293 TRPC4beta/mu-opioid (AID 2636;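 active means calcium signal cut by more than 3 SD below the full-agonist control yet still positive, in both repeats and the earlier primary screen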). Conditions: DAMGO, Fluo4 calcium flux, at 10 µM; active compounds read high.
Test [6] has the same target. The test can be described thus: inhibitors of mouse TRPC4 channel, confirmation, cell-based, second round, Fluo4, HEK293 TRPC4beta/mu-opioid, 1 µM (AID 2637;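 active means calcium signal ratio cut to more than 3 SD under the fully stimulated control mean yet still positive, in both repeats and the primary screen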;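 on inhibition: percent of integrated ratio relative to wells lacking test compound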). Conditions: Fluo4 calcium flux, DAMGO, at 1 µM; active compounds read high.
Test [7] has the same target. Briefly: mouse TRPC4 channel activators, dose response, cell-based, HEK293 TRPC4/mu-opioid, Fluo-4 calcium (AID 434937).
For test [8] the target is unchanged. The test can be described thus: TRPC4 positive allosteric modulators, dose response, cell-based, HEK293 TRPC4/mu-opioid, Fluo-4 calcium, EC20 DAMGO (AID 434941;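 active means earlier screen potentiator hit that boosts the TRPC4 ion channel at some dose, with a dose response; inactive means no potentiation, no dose response, or not a prior hit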;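 further: calcium entry triggered by an EC20 dose of DAMGO at the co-expressed mu-opioid receptor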).
The target of test [9] is Short transient receptor potential channel 6 (Mus musculus) (UniProt Q61143). Briefly: inhibition of mouse TRPC6 channel, confirmation, selectivity assay for TRPC4 inhibitor project, cell-based, HEK293, membrane potential dye, duplicate (AID 434948;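 active means active in primary screen and both duplicates, each dropping signal beyond three positive-control SD with fluorescence still positive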). Conditions: HEK293 TRPC6, membrane potential dye fluorescence, at 10 µM, stimulated with maximal-effect acetylcholine; active compounds read high.

For test [10] the target is unchanged. Briefly: activation of mouse TRPC6 channel, confirmation, selectivity assay for TRPC4 activator project, cell-based, HEK293, membrane potential dye, duplicate (AID 434950;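 active means membrane potential signal rise above negative control mean plus 3 SD in both duplicates, also active in the earlier TRPC4 screen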). The note with it: HEK293 TRPC6, membrane potential fluorescence, at 10 µM; active compounds read high.
Test [11] has the same target. Briefly: TRPC6 potentiation by TRPC4 potentiator hits, confirmation, selectivity assay for TRPC4 potentiator project, HEK293 cells, membrane potential dye, duplicate (AID 434952;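 active means compound raising the membrane signal above positive-control mean plus 3 SD in both repeats, and a primary screen hit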). Conditions: HEK293 TRPC6, membrane potential dye fluorescence, at 10 µM, maximal acetylcholine added after compound; active compounds read high.
In test [12] the target is Short transient receptor potential channel 4 (Mus musculus) (UniProt Q9QUQ5). The test can be described thus: calcium flux activators in TRPC4/5HT1a cells, counter-screen for TRPC4 activator project, cell-based, second counter screen, HEK293 TRPC4/5HT1a, Fluo-4 (AID 434977;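 active means calcium signal rise above buffer-control mean plus 5 SD in both duplicates, and also a hit in the primary screen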). Conditions: Fluo-4 calcium flux, at 10 µM; active compounds read high.
The nature of test [13]: calcium flux inhibitors in TRPC4/5HT1a cells, confirmation, counter-screen for TRPC4 inhibitor project, cell-based, second counter screen, HEK293 TRPC4/5HT1a, Fluo-4 (AID 434978;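 active means primary screen active whose calcium signal fell more than 3 SD beyond the full-serotonin control mean in both duplicate plates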;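 on outcome: serotonin given first at submaximal then at maximal dose after compound preincubation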). The note with it: Fluo-4 calcium flux, at 10 µM, serotonin added to trigger calcium flux; active compounds read high.
For test [14], the system named is TRPC4 (mouse), co-expressed with 5HT1a in HEK293. The test can be described thus: calcium flux potentiators in TRPC4/5HT1a cells, confirmation, counter-screen for TRPC4 potentiator project, cell-based, second counter screen, HEK293 TRPC4/5HT1a, Fluo-4 (AID 434979;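 active means signal rise over 3 SD above mean of control wells given weak agonist, in both repeats and first screen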). Conditions: Fluo-4 calcium flux, at 10 µM, serotonin added at its EC20 dose; active compounds read high.
Test [15] is described as follows: calcium flux activation in mu-opioid HEK293 cells, confirmation, counter-screen for TRPC4 activator project, cell-based, HEK293 mu-opioid receptor line (AID 449723;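 active means hit in primary screen, with calcium signal over 5 SD above buffer well mean in both duplicates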;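 further: counter screen cells carry the mu-opioid receptor alone and lack TRPC4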). Conditions: Fluo-4 calcium fluorescence, at 10 µM; active compounds read high.
Test [16] can be described thus: calcium flux enhancement in mu-opioid HEK293 cells, confirmation, counter-screen for TRPC4 allosteric potentiator project, cell-based, HEK293 mu-opioid receptor line (AID 449724;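 active means calcium signal rise more than 3 SD above the low-dose agonist control mean, in both duplicate plates and the primary screen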;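 further: HEK293 cells carrying mu-opioid receptor only with no TRPC4 channel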). Conditions: Fluo-4 calcium flux, at 10 µM, compound added before EC20 DAMGO stimulus; active compounds read high.
Test [17] can be described thus: thallium flux activation in parental CHO cells, counter-screen for KCNQ1 potentiator project (AID 493006;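 active means duplicate-averaged activation above buffer control mean plus 5 SD of those controls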;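 on activation: fluorescence ratio of max minus min over baseline after K+ and Tl+ depolarization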). Conditions: parental CHO-K1 cells, FluxOR thallium flux, at 10 µM; active compounds read high.
The target in test [18] is Potassium voltage-gated channel subfamily KQT member 1 (Homo sapiens) (UniProt P51787). The test can be described thus: KCNQ1 potassium channel potentiators, confirmation, FluxOR thallium flux, CHO cells, duplicates (AID 493007;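 active means potentiation averaged over duplicate wells exceeding buffer-only control mean by more than 3 SD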;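 on outcome: cells depolarized by a potassium plus thallium sulfate stimulus after compound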;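 on potentiation: 0% = buffer-only wells and 100% = R-L3 activator control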). The note with it: KCNQ1 cell line, FluxOR thallium flux fluorescence, at 10 µM; active compounds read high, % of reference activator effect, buffer zero.

The target in test [19] is Potassium voltage-gated channel subfamily KQT member 2 (Rattus norvegicus) (UniProt O88943). Briefly: rat KCNQ2 channel potentiation, selectivity assay for KCNQ1 potentiator project, KCNQ2-CHO-K1 cells (AID 493009;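 active means mean duplicate potentiation above the buffer control mean plus 5 SD of buffer wells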;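 further: assay conditions were tuned for KCNQ1 rather than KCNQ2 modulators; signal is max minus min fluorescence divided by baseline after thallium stimulus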). Conditions: FluxOR thallium flux fluorescence, at 10 µM; active compounds read high, scaled: buffer 0, activator control 100.
Test [20] deals with Short transient receptor potential channel 4 (Mus musculus) (UniProt Q9QUQ5). The test can be described thus: mouse TRPC4 channel inhibitors, dose response, cell-based, HEK293 TRPC4/mu-opioid, Fluo-4 calcium (AID 434942;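 active means primary screen inhibitor hit that blocks the TRPC4 channel at some tested dose, yielding a dose curve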).

Chain of Short transient receptor potential channel 4 (Mus musculus) (Q9QUQ5 whole entry, looked up): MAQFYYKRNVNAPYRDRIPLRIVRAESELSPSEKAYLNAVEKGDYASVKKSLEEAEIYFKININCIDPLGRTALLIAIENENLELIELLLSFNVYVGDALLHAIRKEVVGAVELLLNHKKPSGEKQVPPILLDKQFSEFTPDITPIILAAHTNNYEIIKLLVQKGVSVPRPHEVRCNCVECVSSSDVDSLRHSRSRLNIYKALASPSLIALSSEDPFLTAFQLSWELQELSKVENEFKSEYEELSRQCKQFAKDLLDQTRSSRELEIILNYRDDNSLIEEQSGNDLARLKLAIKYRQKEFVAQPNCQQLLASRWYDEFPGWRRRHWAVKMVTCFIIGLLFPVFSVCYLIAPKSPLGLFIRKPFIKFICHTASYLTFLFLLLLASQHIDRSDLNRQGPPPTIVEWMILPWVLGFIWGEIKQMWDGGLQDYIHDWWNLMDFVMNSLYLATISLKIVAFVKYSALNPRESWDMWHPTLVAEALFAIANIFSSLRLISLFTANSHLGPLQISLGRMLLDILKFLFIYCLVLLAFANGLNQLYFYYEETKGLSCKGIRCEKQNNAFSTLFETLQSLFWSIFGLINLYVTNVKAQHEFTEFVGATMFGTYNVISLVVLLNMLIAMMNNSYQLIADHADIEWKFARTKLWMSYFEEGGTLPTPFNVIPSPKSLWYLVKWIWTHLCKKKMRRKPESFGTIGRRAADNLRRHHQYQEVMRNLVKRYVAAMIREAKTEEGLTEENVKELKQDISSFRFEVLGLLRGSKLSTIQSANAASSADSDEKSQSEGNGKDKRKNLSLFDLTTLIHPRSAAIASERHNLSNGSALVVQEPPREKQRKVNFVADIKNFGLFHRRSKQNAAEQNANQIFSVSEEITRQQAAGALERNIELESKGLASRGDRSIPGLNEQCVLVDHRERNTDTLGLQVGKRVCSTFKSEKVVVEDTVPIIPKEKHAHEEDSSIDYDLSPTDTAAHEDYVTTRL
Chain of Potassium voltage-gated channel subfamily KQT member 2 (Rattus norvegicus) (O88943 whole entry, looked up): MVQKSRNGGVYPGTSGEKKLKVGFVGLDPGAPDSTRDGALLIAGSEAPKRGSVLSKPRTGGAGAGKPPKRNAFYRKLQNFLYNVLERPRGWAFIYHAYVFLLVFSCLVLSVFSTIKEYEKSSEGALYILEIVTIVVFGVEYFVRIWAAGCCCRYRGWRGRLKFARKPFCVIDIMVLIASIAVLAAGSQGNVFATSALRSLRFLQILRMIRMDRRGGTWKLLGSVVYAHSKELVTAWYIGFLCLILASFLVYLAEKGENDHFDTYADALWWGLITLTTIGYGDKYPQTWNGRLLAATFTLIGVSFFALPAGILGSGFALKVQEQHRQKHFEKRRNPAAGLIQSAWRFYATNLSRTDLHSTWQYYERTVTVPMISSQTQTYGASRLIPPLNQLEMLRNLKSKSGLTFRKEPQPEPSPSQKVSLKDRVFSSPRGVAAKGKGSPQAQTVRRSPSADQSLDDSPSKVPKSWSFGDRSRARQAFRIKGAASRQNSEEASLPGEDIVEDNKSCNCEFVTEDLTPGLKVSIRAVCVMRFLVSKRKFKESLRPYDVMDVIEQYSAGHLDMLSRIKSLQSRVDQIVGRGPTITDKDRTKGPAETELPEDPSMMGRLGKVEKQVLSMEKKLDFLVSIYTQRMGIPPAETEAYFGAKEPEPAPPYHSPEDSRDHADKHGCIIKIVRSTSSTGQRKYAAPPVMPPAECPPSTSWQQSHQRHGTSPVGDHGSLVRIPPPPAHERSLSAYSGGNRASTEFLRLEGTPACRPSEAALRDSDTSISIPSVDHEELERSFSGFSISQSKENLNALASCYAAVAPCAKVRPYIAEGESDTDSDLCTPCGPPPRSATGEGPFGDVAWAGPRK
Chain of Potassium voltage-gated channel subfamily KQT member 1 (Homo sapiens) (P51787 whole entry, looked up): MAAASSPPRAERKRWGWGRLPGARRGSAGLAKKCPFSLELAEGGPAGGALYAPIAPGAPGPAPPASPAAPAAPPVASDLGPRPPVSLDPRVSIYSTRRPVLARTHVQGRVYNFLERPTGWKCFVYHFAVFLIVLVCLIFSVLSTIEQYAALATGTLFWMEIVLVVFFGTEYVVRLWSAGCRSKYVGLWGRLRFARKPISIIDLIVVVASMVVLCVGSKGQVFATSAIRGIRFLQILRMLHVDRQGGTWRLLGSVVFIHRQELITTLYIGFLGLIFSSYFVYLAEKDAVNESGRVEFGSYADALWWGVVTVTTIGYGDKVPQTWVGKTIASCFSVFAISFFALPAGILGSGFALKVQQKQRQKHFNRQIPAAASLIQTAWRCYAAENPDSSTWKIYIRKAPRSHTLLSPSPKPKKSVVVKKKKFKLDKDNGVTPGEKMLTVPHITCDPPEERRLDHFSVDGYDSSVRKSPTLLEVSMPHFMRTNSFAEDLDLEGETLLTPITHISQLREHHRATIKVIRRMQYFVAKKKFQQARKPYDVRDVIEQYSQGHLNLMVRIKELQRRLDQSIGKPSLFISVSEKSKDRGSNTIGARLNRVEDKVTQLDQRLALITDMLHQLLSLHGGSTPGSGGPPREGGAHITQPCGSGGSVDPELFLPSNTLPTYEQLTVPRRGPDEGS
Chain of Short transient receptor potential channel 6 (Mus musculus) (Q61143 whole entry, looked up): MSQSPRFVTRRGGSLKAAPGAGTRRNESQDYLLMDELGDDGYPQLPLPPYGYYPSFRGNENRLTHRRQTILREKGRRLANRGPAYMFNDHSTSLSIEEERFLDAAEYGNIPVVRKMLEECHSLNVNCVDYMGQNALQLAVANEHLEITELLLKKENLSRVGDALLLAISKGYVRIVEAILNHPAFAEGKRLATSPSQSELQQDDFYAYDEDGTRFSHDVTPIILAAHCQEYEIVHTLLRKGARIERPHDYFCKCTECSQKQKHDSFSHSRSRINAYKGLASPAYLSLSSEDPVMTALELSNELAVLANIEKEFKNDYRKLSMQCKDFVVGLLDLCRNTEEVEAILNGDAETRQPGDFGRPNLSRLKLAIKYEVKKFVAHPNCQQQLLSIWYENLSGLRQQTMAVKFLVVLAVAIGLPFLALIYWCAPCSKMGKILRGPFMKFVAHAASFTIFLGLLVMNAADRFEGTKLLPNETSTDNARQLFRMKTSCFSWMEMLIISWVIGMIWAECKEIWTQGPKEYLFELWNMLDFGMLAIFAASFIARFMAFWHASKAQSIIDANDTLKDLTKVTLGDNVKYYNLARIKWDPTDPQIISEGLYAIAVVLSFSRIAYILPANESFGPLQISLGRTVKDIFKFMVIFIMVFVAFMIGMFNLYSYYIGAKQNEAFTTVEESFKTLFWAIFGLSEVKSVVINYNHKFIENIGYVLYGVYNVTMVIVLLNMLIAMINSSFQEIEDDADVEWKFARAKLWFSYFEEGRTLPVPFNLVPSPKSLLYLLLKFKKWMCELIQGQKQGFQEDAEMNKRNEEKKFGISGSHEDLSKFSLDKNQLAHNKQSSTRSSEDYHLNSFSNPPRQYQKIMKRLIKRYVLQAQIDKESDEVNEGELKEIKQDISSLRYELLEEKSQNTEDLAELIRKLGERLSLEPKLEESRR

The inhibition is the relative decrease from the control value, in per cent. For `Oc1c(Br)cc(Br)cc1C=Nc1ccc2[nH]ncc2c1`, the outcome in [1], in test [2], in test [3], in [4], in test [6] and in test [7] was inactive. The result in [8], in [9], in test [10], in [11], in test [12] and in test [14] was inactive. Besides, the outcome in test [15], in [16] and in [19] was inactive. For the same molecule, the values for the inhibition in [5] and in test [13] were 68% (active) and 30.1% (active), respectively. Moreover, the activation in test [17] is 184% (active). For the same molecule, in [18], the potentiation is 41.5% (active).

Regarding `Cc1cccc(Cc2c(C)nc3c(C(=O)NCc4ccco4)cnn3c2C)c1`, the result in test [1], in [2], in test [3], in test [4], in test [5] and in test [6] was inactive. For the same molecule, the outcome in test [7], in test [20], in [9], in [10], in test [11] and in test [12] was inactive. The result in [13], in test [15] and in test [16] was inactive. In addition, the potentiation in test [14] was 58.9% (active).

With `COc1cc(NS(=O)(=O)c2ccc3ccccc3c2)c2ncccc2c1`, the outcome in [1], in test [2], in [3], in test [4], in test [6] and in test [7] was inactive. Besides, the result in test [8], in [9], in test [10], in test [11], in test [12] and in test [14] was inactive. The result in test [15], in [16] and in test [17] was inactive. Moreover, the inhibition is 70% (active) in test [5] and 23.4% (active) in [13]. For the same molecule, the potentiation in [18] is 47% (active); in test [19], 154% (active).

With `Nc1cc(N2CCCCC2)c([N+](=O)[O-])cc1Cl`, the result in [1], in test [2], in [3], in [4], in [7] and in test [8] was inactive. Moreover, the call in test [9], in [10], in [11], in test [12], in test [13] and in test [14] was inactive. The outcome in test [15] and in [16] was inactive. For the same molecule, the inhibition in test [5] was 88% (active); in test [6], 42% (active).

For the molecule `CN(C)CC(CCC(CN(C)C)C(O)(c1ccccc1)c1ccccc1)C(O)(c1ccccc1)c1ccccc1` (stereo not given), the outcome in [1], in [2], in test [3], in test [4], in test [5] and in test [6] was inactive. Besides, the outcome in test [7], in test [8], in [9], in [10], in [11] and in test [12] was inactive. Moreover, the outcome in [13], in test [14], in test [15], in [16], in test [17] and in test [18] was inactive. The outcome in [19] was inactive.

As to `Cc1ccc(C(C)C)cc1OCCCCN1CCCC1`, the result in [1], in test [2], in test [5], in test [6], in test [7] and in test [20] was inactive. The molecule was classed as inactive in [9], in test [10], in test [11], in test [12], in [13] and in [15]. The outcome in [16] was inactive. Moreover, the potentiation is 15% (active) in test [3], 12% (active) in test [4] and 6.54% (active) in test [14].

In the case of `CC(C1CC2CCC1C2)n1c(-c2cccs2)n[nH]c1=S` (stereo not given), the result in [1], in test [2], in test [3], in [4], in [6] and in test [7] was inactive. The result in test [8], in [9], in test [10], in test [11], in [12] and in [14] was inactive. The result in test [15], in test [16] and in test [17] was inactive. The inhibition in test [5] is 54% (active); in test [13] it was 34% (active). Also, the figures for the potentiation in test [18] and in [19] were 48% (active) and 148% (active), respectively.

Take `O=Cc1cc(N=Nc2ccccc2Cl)ccc1O`: the outcome in test [1], in test [2], in [3], in test [4], in test [6] and in test [7] was inactive. In addition, the outcome in test [8], in [9], in [10], in [11], in [12] and in test [14] was inactive. The result in test [15] and in test [16] was inactive. For the same molecule, the inhibition in [5] is 91% (active); in test [13], 30.2% (active). Also, the activation in test [17] was 237% (active). The potentiation in test [18] is 81% (active); in [19], 248% (active).

On to `c1ccc(-c2nc(NCc3ccco3)c3ccccc3n2)cc1`, for which the result in test [1], in test [2], in test [3], in test [4], in test [6] and in [7] was inactive. Moreover, the outcome in test [8], in [9], in test [10], in [11], in test [12] and in test [14] was inactive. The result in [15], in test [16], in test [17], in test [18] and in test [19] was inactive. In addition, the inhibition in [5] was 87% (active); in [13] it was 32.3% (active).

Consider `O=c1[nH][nH]c(-c2ccccc2)c1C=Nc1ccc(Cl)cc1`, for which the result in test [1], in test [2], in test [3], in test [4], in [5] and in [6] was inactive. Also, the result in test [7], in [20], in test [9], in [10], in test [11] and in [12] was inactive. Besides, the result in test [13], in test [15] and in test [16] was inactive. The potentiation in test [14] was 79.8% (active).

Regarding `O=[N+]([O-])c1cc(C(F)(F)F)ccc1NC1CCN(Cc2ccccc2)C1` (stereo not given), the result in test [1], in test [2], in test [3], in [4], in test [5] and in [6] was inactive. Besides, the outcome in [7], in test [20], in test [9], in test [10], in [11] and in test [12] was inactive. The outcome in test [13], in test [15] and in test [16] was inactive. Further, in test [14], the potentiation was 23.9% (active).

In the case of `O=[N+]([O-])c1ccc(/C=N/Nc2nc(N3CCCCC3)nc(N3CCCCC3)n2)o1`, the outcome in [1], in test [2], in test [3], in [5], in [6] and in test [7] was inactive. The result in test [20], in test [9], in [10], in [11], in test [12] and in [13] was inactive. Also, the result in test [15] and in test [16] was inactive. Moreover, the potentiation in test [4] is 21% (active); in test [14], 59.2% (active).

As for `Cc1cc(C)cc(N/C(N)=N/c2nc(C)cc(C)n2)c1`, the result in test [1], in test [2], in test [3], in test [4], in [6] and in [7] was inactive. For the same molecule, the result in test [8], in [9], in test [10], in [11], in [12] and in [14] was inactive. Further, the result in test [15], in [16], in [17], in [18] and in test [19] was inactive. Moreover, the inhibition in test [5] was 100% (active); in [13] it was 30.2% (active).

As to `Cc1ccc(/C=N/NC(=O)NC2CCCCC2)o1`, the outcome in test [1], in test [2], in test [5], in test [6], in test [7] and in test [20] was inactive. In addition, the outcome in [9], in test [10], in test [11], in [12], in [13] and in test [15] was inactive. In addition, in test [16], the result was inactive. Further, the values for the potentiation in test [3], in test [4] and in test [14] were 10% (active), 54% (active) and 69.9% (active), respectively.
